Molecules are shown by their SMILES. Results filed as inconclusive are left out. Active and inactive are the calls of the source. Unless noted, calls follow the shape of the dose curve; as a rule, active = well fitted curve in the direction sought with a large enough effect; inconclusive = small, poorly fitted or top-dose-only effect, or another doubt; inactive = no such curve, though single readings can be large; an effect the other way counts as inactive or inconclusive.

Assay [1] has as its target Lysosomal acid glucosylceramidase (Homo sapiens) (UniProt P04062). The experiment in a line: Glucocerebrosidase-p2 (AID 348; in the data active = potency below about 10 µM; also: potency is read from the fitted curve at half-maximal effect). The note with it: purified GBA, blue fluorogenic substrate, 40 min. Summed up:
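Normal human glucocerebrosidase (0.2 nM) with blue fluorogenic substrate (80 uM final) in citrate/phosphate pH 5.9 with 10mM sodium taurocholate, 0.01% tween-20; 40 min RT, NaOH/glycine stop; fluorescence Ex 365/Em 440; AC50 from a titration from 0.6 nM upwards.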

A short description of assay [2]: AP1 Signaling Pathway (AID 357; active = well fitted curve in either direction with a large enough effect, not every such curve was filed as active; also: % is scaled to controls: 0 for no effect and ±100 for the full control effect). The note with it: ME-180 AP-1-bla reporter, EGF-induced, beta-lactamase ratio, 5 h; at 7.69 µM (top of the series) unless noted. Summed up:
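ME-180 cells with beta-lactamase reporter under AP-1 response element, stimulated with EC50 EGF; compounds tested in titration series, 5 h at 37 °C. CCF4 substrate added 2.5 h at room temperature; 460/530 nm emission ratio gave %activity and AC50.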

Assay [3] addresses Cytochrome P450 1A2 (Homo sapiens) (UniProt P05177). The experiment in a line: p450-cyp1a2 (AID 410; calls by dose curve; also: potency is read from the fitted curve at half-maximal effect;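 as to activity change, negative = inhibition: -100% = full effect of reference inhibitor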). Summed up:
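O-Demethylation of luciferin 6' methyl ether by human CYP1A2 is monitored as luciferase luminescence. Substrate sits at Km (100uM); enzyme is 20nM. Values are scaled to 57 uM furafylline as maximal inhibition.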

A short description of assay [4]: NFAT Signaling Pathway (AID 444; active = well fitted curve in either direction with a large enough effect, not every such curve was filed as active;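 also: carbachol stimulus at about its EC50 of 1 µM final; % is scaled to controls: 0 for no effect and ±100 for the full control effect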). To be noted: Jurkat NFAT-bla M1, carbachol, beta-lactamase ratio, 5 h; at 7.69 µM (top of the series) unless noted. In a few lines: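 Jurkat cells carrying an NFAT-driven β-lactamase reporter and co-transfected muscarinic M1 receptor were treated with compound plus carbachol (1 uM final, an EC50 level) for 5 h at 37 °C. CCF4 loading followed for 1 h at RT; 460/530 nm ratio gave %activity.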

Assay [5] can be described thus: Stat Signaling Pathway (AID 446; active = well fitted curve in either direction with a large enough effect, not every such curve was filed as active;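 also: ME-180 cervical cancer cells given 40 pM IL-6 alongside compound; SIE-controlled beta-lactamase reporter measured as 460/530 nm FRET emission ratio; % is scaled to controls: 0 for no effect and ±100 for the full control effect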). To be noted: ME-180 SIE beta-lactamase reporter, IL-6 stimulated, 5 h; at 7.69 µM (top of the series) unless noted. Summed up:
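Emission at 460 and 530 nm (excitation 405 nm) reports SIE-controlled beta-lactamase in ME-180 cells. Cells received compound with 40 pM IL-6 for 5 hrs at 37 C; data scaled between 300 pM IL-6 and 125 nM JAK-inhibitor controls.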

The target of assay [6] is Glucocorticoid receptor (Homo sapiens) (UniProt P04150). The experiment in a line: GR-GFP Redistribution (AID 450;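 active = compounds whose dose series gives a full or clear partial fitted curve of increased nuclear translocation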; also: potency is read from the fitted curve at half-maximal effect). To be noted: U2OS GR-GFP nuclear translocation, laser cytometry, 2 h.
Assay [7] shares this target. Nature of the assay: GR-EFC Redistribution (AID 451; calls by dose curve; also: potency is read from the fitted curve at half-maximal effect). The note with it: CHO-K1 GR-EFC translocation, beta-gal luminescence, 2 h. Summed up: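 CHO-K1 cells stably expressing nuclear-localized β-gal enzyme acceptor and GR fused C-terminally to the enzyme donor fragment; ligand-driven nuclear translocation restores β-gal by complementation. Compounds titrated up to 46 uM final, 2 h at 37 °C; luminescence read.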

Assay [8] addresses Mitogen-activated protein kinase 10 (Mus musculus) (UniProt Q61831). The experiment in a line: JNK3 AlphaScreen Assay (AID 530; active = well fitted curve in either direction with a large enough effect, not every such curve was filed as active;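 also: kinase came from lysate of stimulated human HepG2 cells; signal reports phosphorylation of biotinylated GST-cJun 1-79 at Ser73 with 10 µM ATP; % is scaled to controls: 0 for no effect and ±100 for the full control effect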). Summed up: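 Phosphorylation of biotinylated GST-cJun(1-79) at Ser73 is measured by AlphaScreen proximity luminescence. Enzyme is JNK3 in HepG2 lysates activated with interleukin-1beta and tumor necrosis factor alpha; ATP is 10 uM final.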
On the technique in general: In Alpha technology, singlet oxygen from a donor bead excites a nearby acceptor bead.

Assay [9] addresses 3',5'-cyclic-AMP phosphodiesterase 4B (Homo sapiens) (UniProt Q07343). Nature of the assay: qHTS Assay for Inhibitors of PDE-IV (AID 607; active = well fitted activation curve with a large enough effect in the main read-out, with a control signal flat, not every such curve was filed as active; also: % of control where 0% means no effect). In a few lines: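 The readout is membrane depolarisation from a cAMP-sensing CNG channel, detected with a potential dye at ex 535/em 590. Cells were HEK293-derived (endogenous PDE-IV) at 1000 cells/well, titrated up to 22.9 uM final.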
A short description of assay [10]: qHTS Assay for Lipid Storage Modulators (AID 1519; calls by dose curve). The note with it: Drosophila S3 cells, BODIPY lipid droplet/cell ratio, laser cytometry, cells loaded with oleic acid; for activity change, negative = inhibition: at 57.5 µM (top of the series). Summed up: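 Cells seeded at 5,000 per well were treated with compounds over a concentration series and loaded with oleic acid (400 uM, as added). Lipid droplet fluorescence (488 nm excitation, 500-530 nm channel) was read by laser-scanning cytometry and normalized to 20 uM Triacsin C.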
For orientation: qHTS replaces the single test concentration by a dilution series.

Assay [11] deals with Dual specificity protein kinase CLK4 (Homo sapiens) (UniProt Q9HAZ1). Nature of the assay: qHTS Assay for Inhibitors of CDC-like Kinase 4 (Kinase-Glo Assay) (AID 1770). Also: % is scaled to controls: 0 for no effect and ±100 for the full control effect; nearly all actives have a fitted effect of over 65% in size. In a few lines:
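Readout: Kinase-Glo luminescence from ATP left after a 4.5 h room-temperature reaction of 25 nM Clk4 with 100 uM RS peptide and 1 uM ATP (final). Buffer: 25 mM Tris pH 7.5, 10 mM MgCl2.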

For assay [12] the target is unchanged. Nature of the assay: qHTS Assay for Inhibitors of CDC-like Kinase 4 (ADP-Glo Assay) (AID 1771). Also: % is scaled to controls: 0 for no effect and ±100 for the full control effect; nearly all actives have a fitted effect of over 70% in size. Summed up: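 Compounds are pin-transferred onto substrate mix (100 uM RS peptide, 1 uM ATP), then 25 nM Clk4 is added. After 1 hr at room temperature, ADP-Glo reagent runs 45 min, detection reagent 30 min, then luminescence is read.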
Assay [13] has the same target. The experiment in a line: qHTS Assay for Inhibitors of CDC-like Kinase 4 (ADP-FP Assay) (AID 1795).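 Also: recombinant human CLK4 phosphorylating RS repeat peptide at 1 µM ATP; % is scaled to controls: 0 for no effect and ±100 for the full control effect; nearly all actives have a fitted effect of over 60% in size.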 In a few lines: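 FP readout: Orange Transcreener ADP2 tracer (4 nM) plus ADP antibody, read after 30 min at room temperature. Kinase step: 6.25 nM Clk4, 100 uM RS peptide, 1 uM ATP, pH 7.5, 1 h.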
Assay [14] concerns the target Ubiquitin carboxyl-terminal hydrolase 1 (Homo sapiens) (UniProt O94782). Nature of the assay: Inhibitors of USP1/UAF1: Pilot qHTS (AID 504865).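 Also: rhodamine fluorescence freed from ubiquitin-rhodamine substrate followed over time; top concentration of the series differs between compounds; % is scaled to controls: 0 for no effect and ±100 for the full control effect; nearly all actives have a fitted effect of over 35% in size.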 Summed up: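 1nM USP1/UAF1 + cpd, 15 min RT; start w/ Ub-Rho 150nM final; kinetic FL 480/540 nm, 6 reads q60 s. Buffer 50mM HEPES pH 7.8, 0.5mM EDTA, 1mM TCEP, 0.01% Tween-20, 0.1 mg/ml BSA.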
A short description of assay [15]: Primary qHTS for small molecule stabilizers of the endoplasmic reticulum resident proteome: Secreted ER Calcium Modulated Protein (SERCaMP) assay (AID 1508630). Also: % is scaled to controls: 0 for no effect and ±100 for the full control effect. In a few lines: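 The SH-SY5Y reporter protocol was run at 3 concentrations up to 38.3 uM (primary) or 11 concentrations (follow-up): 16 h compound, 100 nM thapsigargin for 4 h, then extracellular luciferase luminescence.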

Assay [16] concerns the target Cytochrome P450 3A4 (Homo sapiens) (UniProt P08684). The experiment in a line: qHTS Assay for Activators of Cytochrome P450 3A4 (AID 885). Also: nearly all actives have a fitted effect of over 65% in size. Summed up: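 Activators are scored by enhanced luminescence from CYP3A4 conversion of luciferin-PPXE (25uM, equal to KM) to luciferin, after 60 min at RT with an NADPH-regenerating system.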
The nature of assay [17]: qHTS Assay for Identification of Small Molecule Agonists for Hypoxia Response Element Signaling Pathway (AID 914; active = well fitted activation curve with a large enough effect in the signal ratio, with a control signal flat, not every such curve was filed as active; the % refers to the signal ratio; also: % of control where 0% means no effect). To be noted: ME-180 (cervical carcinoma) HRE-bla reporter, beta-lactamase ratio, CoCl2, 17 h; activation: stronger effect = higher value. In a few lines: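 qHTS titration; ME-180 HRE-bla cells; EC50 CoCl2 co-treatment, 17 h at 37 degrees Celsius; CCF4 dye, ex 405nm, em 460nm and 530nm; %Activity from ratio; AC50.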

Assay [18] addresses Rap guanine nucleotide exchange factor 3 (Homo sapiens) (UniProt O95398). Nature of the assay: Confirmatory qHTS for antagonist of cAMP-regulated guanine nucleotide exchange factor 3 (EPAC1) (AID 1645880).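 Also: plate controls were DMSO only for no effect and full effect of the ATA control for full effect; nearly all actives have a fitted effect of over 55% in size.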 Summed up: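 Released BODIPY-GDP fluoresces less than Rap1-bound BODIPY-GDP; the signal is followed at 480/540 nm at 5-min intervals over 30 min, after 5 min at room temperature. Reactions contain 100 nM EPAC1, 250 nM RAP1B-BODIPY-GDP and 50 uM GDP; results are normalized to ATA and DMSO.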

Assay [19] deals with Rap guanine nucleotide exchange factor 4 (Homo sapiens) (UniProt Q8WZA2). The experiment in a line: Confirmatory qHTS for antagonist of cAMP-regulated guanine nucleotide exchange factor 4 (EPAC2) (AID 1645885). Also: % is scaled to controls: 0 for no effect and ±100 for the full control effect; nearly all actives have a fitted effect of over 25% in size.
Assay [20] deals with Cytochrome P450 2C19 (Homo sapiens) (UniProt P33261). Nature of the assay: qHTS Assay for Inhibitors and Substrates of Cytochrome P450 2C19 (AID 899). Also: % is scaled to controls: 0 for no effect and ±100 for the full control effect; nearly all actives have a fitted effect of over 60% in size. In a few lines: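 In 50mM KPO4, the reaction held 5nM enzyme and KM-level (10uM) Luciferin-H EGE; it ran 60 min at 37C after NADPH regeneration and a 10 min compound preincubation. Luminescence values were scaled to 57uM ketoconazole as complete inhibition.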

Assay [21] deals with Rap guanine nucleotide exchange factor 3 (Homo sapiens) (UniProt O95398). The experiment in a line: Confirmatory qHTS for agonist of cAMP-regulated guanine nucleotide exchange factor 3 (EPAC1) (AID 1645881).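 Also: EPAC1 catalysed release of BODIPY-GDP from Rap1B seen as fluorescence loss; 100% = effect of cAMP agonist control; nearly all actives have a fitted effect of over 75% in size.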
Assay [22] deals with Rap guanine nucleotide exchange factor 4 (Homo sapiens) (UniProt Q8WZA2). Nature of the assay: Confirmatory qHTS for agonist of cAMP-regulated guanine nucleotide exchange factor 4 (EPAC2) (AID 1645884).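 Also: nucleotide exchange releases bodipy-GDP from Rap1 and this lowers its fluorescence; % is scaled to controls: 0 for no effect and ±100 for the full control effect; nearly all actives have a fitted effect of over 65% in size.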
[23] abbreviates: measured here: cell count channel max response.
Setting [24] is: measured here: lipid channel max response.

Glucocorticoid receptor (Homo sapiens), sequence (P04150 whole entry, looked up, the tested form may be a part): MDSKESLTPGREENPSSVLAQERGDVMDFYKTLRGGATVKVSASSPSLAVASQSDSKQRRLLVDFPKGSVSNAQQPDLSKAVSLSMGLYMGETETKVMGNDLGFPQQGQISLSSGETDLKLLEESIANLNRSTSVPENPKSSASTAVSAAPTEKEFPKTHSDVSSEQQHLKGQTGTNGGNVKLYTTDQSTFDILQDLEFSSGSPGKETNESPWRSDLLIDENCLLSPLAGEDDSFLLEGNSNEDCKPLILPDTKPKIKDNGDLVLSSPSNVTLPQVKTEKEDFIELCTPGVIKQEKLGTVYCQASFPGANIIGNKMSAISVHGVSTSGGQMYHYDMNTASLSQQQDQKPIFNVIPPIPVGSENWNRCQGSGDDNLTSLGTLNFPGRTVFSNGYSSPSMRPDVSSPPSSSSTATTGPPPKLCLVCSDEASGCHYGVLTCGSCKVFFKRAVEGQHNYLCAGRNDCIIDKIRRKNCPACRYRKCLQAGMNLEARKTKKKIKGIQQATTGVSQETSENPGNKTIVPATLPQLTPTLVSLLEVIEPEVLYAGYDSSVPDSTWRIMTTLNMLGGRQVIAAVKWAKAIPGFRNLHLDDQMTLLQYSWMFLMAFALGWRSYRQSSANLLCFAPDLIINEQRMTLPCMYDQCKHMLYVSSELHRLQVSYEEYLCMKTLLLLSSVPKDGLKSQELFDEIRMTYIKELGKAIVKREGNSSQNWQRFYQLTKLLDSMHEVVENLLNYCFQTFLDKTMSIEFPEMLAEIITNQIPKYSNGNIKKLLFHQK
3',5'-cyclic-AMP phosphodiesterase 4B (Homo sapiens), sequence (Q07343 whole entry, looked up): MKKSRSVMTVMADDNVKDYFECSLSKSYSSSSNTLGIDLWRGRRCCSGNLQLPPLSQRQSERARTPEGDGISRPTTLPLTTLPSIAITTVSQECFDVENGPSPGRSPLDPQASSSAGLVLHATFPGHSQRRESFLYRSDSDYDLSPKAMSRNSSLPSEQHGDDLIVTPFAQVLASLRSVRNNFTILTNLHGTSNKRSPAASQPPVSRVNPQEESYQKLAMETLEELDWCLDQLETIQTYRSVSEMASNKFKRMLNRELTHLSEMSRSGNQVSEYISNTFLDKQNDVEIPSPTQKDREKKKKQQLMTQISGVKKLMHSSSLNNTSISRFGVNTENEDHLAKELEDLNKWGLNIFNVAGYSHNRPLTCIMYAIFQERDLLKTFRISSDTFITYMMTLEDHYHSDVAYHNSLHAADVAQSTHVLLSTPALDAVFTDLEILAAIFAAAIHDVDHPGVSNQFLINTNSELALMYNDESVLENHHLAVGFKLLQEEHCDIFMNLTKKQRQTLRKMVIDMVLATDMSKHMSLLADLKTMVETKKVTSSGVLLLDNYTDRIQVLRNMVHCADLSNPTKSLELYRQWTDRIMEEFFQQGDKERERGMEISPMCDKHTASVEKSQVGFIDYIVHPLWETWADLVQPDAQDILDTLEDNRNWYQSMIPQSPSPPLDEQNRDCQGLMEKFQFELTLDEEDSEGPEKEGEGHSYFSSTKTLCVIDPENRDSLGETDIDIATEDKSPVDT
Lysosomal acid glucosylceramidase (Homo sapiens), sequence (P04062 whole entry, looked up): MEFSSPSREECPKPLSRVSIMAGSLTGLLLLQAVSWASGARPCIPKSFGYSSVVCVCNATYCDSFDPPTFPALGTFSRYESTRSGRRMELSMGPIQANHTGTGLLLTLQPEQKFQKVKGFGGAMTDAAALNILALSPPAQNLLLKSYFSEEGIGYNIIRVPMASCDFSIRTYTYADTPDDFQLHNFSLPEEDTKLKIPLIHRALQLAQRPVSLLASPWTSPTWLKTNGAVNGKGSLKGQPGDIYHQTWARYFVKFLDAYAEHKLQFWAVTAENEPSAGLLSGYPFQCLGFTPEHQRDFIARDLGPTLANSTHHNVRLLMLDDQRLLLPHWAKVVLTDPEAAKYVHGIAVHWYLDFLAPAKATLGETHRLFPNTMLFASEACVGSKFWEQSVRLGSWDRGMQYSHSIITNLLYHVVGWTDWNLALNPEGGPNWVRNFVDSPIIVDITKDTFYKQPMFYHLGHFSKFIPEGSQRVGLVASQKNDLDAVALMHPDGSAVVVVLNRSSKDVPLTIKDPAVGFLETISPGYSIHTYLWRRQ
Dual specificity protein kinase CLK4 (Homo sapiens), sequence (Q9HAZ1 whole entry, looked up): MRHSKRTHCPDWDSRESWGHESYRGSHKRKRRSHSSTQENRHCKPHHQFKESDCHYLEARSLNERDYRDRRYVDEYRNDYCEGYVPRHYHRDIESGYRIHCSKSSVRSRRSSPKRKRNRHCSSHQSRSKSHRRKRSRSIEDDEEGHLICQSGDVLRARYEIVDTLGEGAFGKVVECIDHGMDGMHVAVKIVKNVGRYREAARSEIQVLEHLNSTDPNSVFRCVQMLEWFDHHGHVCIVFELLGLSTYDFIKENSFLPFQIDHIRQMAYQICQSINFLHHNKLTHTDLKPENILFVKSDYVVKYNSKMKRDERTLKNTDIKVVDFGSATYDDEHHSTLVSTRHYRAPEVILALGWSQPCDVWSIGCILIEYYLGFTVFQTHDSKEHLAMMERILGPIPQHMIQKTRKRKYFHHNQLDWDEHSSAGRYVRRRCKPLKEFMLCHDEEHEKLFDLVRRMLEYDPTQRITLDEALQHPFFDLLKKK
Cytochrome P450 1A2 (Homo sapiens), sequence (P05177 whole entry, looked up): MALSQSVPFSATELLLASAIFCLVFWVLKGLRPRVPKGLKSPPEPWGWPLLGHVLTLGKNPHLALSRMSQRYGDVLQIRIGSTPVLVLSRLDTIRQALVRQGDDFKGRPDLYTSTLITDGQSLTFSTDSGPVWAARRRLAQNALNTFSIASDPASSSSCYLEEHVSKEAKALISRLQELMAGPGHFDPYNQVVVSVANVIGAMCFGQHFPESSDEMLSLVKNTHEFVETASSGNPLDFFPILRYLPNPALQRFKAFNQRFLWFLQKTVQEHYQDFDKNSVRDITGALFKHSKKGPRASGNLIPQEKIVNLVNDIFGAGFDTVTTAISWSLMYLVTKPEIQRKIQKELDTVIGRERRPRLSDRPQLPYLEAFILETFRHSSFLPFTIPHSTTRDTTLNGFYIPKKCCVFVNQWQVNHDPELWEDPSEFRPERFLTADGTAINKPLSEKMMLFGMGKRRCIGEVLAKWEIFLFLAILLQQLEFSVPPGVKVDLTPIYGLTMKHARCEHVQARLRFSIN
Rap guanine nucleotide exchange factor 3 (Homo sapiens), sequence (O95398 whole entry, looked up): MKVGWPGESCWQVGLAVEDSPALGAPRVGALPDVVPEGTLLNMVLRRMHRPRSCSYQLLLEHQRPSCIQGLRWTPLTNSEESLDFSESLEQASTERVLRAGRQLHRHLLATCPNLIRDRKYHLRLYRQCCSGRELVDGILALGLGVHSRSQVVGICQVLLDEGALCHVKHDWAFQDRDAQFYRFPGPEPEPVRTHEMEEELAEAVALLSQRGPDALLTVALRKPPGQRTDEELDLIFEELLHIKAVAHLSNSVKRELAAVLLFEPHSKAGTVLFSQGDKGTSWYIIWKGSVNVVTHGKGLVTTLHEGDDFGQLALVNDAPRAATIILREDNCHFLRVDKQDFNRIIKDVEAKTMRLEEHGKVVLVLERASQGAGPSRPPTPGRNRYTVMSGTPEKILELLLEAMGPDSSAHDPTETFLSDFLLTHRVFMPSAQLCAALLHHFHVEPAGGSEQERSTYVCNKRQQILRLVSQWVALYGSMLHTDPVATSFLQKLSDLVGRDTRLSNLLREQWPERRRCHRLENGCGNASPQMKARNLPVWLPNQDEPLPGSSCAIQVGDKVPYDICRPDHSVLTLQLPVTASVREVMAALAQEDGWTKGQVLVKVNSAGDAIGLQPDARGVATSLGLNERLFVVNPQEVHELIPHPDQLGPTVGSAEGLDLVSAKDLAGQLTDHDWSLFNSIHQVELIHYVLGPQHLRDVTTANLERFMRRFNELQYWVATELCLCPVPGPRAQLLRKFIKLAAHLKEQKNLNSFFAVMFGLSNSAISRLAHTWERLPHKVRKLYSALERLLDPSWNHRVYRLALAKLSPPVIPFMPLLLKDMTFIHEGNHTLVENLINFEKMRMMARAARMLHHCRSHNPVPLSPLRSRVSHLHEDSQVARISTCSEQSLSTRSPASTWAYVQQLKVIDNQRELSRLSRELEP
Rap guanine nucleotide exchange factor 4 (Homo sapiens), sequence (Q8WZA2 whole entry, looked up): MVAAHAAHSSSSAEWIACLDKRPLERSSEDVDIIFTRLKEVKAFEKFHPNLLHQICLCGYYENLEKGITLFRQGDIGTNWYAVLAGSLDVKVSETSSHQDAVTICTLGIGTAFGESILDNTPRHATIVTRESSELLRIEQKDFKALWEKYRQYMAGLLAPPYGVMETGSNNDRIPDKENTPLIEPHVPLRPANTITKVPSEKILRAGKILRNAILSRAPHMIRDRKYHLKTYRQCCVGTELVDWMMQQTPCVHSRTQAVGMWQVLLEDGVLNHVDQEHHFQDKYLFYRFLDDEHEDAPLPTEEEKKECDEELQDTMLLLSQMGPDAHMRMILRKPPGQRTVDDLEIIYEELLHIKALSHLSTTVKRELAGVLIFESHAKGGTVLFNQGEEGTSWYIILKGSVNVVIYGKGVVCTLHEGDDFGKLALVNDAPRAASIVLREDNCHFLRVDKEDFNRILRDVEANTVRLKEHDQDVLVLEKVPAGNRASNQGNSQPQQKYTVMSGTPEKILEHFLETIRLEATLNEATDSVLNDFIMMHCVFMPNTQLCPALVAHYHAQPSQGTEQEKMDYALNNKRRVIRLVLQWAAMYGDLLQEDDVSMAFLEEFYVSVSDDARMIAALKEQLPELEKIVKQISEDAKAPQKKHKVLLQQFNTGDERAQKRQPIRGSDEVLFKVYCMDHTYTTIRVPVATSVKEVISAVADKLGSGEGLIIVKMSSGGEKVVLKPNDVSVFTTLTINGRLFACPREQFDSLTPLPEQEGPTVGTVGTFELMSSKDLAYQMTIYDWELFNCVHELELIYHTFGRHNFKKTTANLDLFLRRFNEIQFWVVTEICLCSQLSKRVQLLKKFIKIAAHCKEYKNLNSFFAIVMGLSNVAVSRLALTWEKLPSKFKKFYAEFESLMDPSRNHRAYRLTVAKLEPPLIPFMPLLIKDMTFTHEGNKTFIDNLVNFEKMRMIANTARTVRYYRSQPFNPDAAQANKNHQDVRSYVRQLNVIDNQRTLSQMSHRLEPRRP

On to `Cc1nc2cnc(Oc3ccccc3)nc2n(C)c1=O`, for which the Potency in [1] was > 11.4 µM (inactive); in assay [3], 12.6 µM (active); in [6], > 9.22 µM (inactive); in assay [7] it was > 46 µM (inactive). The activity change, negative = inhibition in [2] is -8.04% (inactive); in assay [4] it was -5.98% (inactive); in assay [10] it was 6.1% (inactive). Also, in assay [5], the activity, negative = inhibition is -10.2% (inactive). For the same compound, the compound was called inactive in [8]. Moreover, the Potency entry in [9], in [11], in assay [12], in assay [13], in [14] and in assay [15] was “inactive” in each case. Further, the max response in assay [10] (setting [23]) is 14.9%; in assay [10] (setting [24]), 19.9%.

In the case of `Cc1nc2cnc(N3CCN(C)CC3)nc2n(C)c1=O`, the Potency in assay [1] was > 11.4 µM (inactive); in assay [3] it was 12.6 µM (active); in assay [6], > 9.22 µM (inactive); in assay [7] it was > 46 µM (inactive). Further, the activity change, negative = inhibition in [2] was 2.98% (inactive); in assay [4], 8.62% (inactive); in assay [10] it was 3.28% (inactive). Also, in assay [5], the activity, negative = inhibition is -15% (inactive). Besides, the result in assay [8] was inactive. Also, the Potency entry in assay [9], in assay [11], in assay [12], in assay [13], in [14] and in assay [15] was “inactive” throughout. Also, the max response in assay [10] (setting [23]) was determined as 5.81%; in assay [10] (setting [24]), 7.23%.

Regarding `CN(C)c1ncc2nc(-c3cccs3)c(=O)n(C[C@H]3CCCO3)c2n1`, the Potency in assay [1] is > 11.4 µM (inactive); in assay [3], 1.58 µM (active); in assay [6], > 9.22 µM (inactive); in [7] it was > 46 µM (inactive). The figures for the activity change, negative = inhibition in assay [2], in assay [4] and in [10] were -15.4% (inactive), 12.3% (inactive) and 4.26% (inactive), respectively. The activity, negative = inhibition in assay [5] was 1.25% (inactive). Also, in assay [8], the compound was called inactive. Moreover, the Potency result in [16], in assay [11], in assay [12], in [15], in assay [18] and in assay [19] was “inactive” throughout. For the same compound, the activation in assay [17] is -3.72% (inactive). Moreover, the max response in assay [10] (setting [23]) came to 14.9%; in [10] (setting [24]), 17.7%.

`O=C(c1cc(C(F)(F)F)cc(C(F)(F)F)c1)N1CCC2(CCCN(Cc3nccs3)C2)CC1`: the Potency was > 11.4 µM (inactive) in assay [1] and > 46 µM (inactive) in assay [7]. Besides, the activity change, negative = inhibition in assay [2] was -11.4% (inactive); in assay [10], -19.9% (inactive). Also, the Potency entry in assay [3], in assay [9], in assay [16], in assay [20] and in [15] was “inactive” throughout. Also, the activity, negative = inhibition in [5] was -17.2% (inactive). For the same compound, the outcome in [8], in assay [21] and in [22] was inactive. Moreover, the figures for the max response in assay [10] (setting [23]) and in assay [10] (setting [24]) were 17.8% and -1.38%, respectively.

(Values after PubChem BioAssay (NCATS).)
